Source: PubChem
Sampled rows, rich in hits. Any-hit rate of the full collection: about 3.1%.
Anthrax LF prot: inhibitors of Bacillus anthracis lethal factor protease; P15917; multiplex microsphere protease cleavage assay, LF; inhibition, % at 10 µM; 360,000 compounds, 0.12% hits; AID 588501; further: plate controls were buffer without enzyme for full effect and enzyme alone for no effect
Target sequence (P15917 whole entry, looked up): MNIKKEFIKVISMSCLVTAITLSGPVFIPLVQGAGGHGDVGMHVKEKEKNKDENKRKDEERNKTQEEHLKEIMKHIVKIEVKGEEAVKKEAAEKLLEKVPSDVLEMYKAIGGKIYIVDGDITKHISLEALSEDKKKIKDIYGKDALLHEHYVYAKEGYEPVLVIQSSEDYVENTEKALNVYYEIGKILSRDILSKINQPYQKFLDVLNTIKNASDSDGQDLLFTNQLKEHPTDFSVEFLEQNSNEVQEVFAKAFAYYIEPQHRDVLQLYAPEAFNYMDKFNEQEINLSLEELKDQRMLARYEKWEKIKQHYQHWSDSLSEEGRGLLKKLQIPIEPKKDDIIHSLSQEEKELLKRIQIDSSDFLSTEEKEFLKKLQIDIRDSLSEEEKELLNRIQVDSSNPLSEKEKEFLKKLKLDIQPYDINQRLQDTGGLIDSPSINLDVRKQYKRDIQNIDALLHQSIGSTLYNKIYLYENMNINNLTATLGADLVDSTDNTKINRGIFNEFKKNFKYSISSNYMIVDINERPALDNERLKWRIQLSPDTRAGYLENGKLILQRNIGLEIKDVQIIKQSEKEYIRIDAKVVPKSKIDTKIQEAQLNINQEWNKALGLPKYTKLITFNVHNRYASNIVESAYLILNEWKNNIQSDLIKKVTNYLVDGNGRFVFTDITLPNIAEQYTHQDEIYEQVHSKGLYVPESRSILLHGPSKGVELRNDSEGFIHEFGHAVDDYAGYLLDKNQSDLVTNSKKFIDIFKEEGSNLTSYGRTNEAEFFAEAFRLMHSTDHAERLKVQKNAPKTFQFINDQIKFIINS
SSB-PriA inh: K. pneumoniae PriA-SSBct interaction inhibition | AlphaScreen SSBct-PriA binding, biotinylated peptide | inhibition, % at 33 µM | 430,000 compounds, 0.6% hits | AID 1272365; in the data active means inhibition mostly above about 37%, no sharp cut-off; inactive means mostly below about 20%;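 further: plate controls were negative control peptide for no effect and reference peptide for full effect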
BoNT-A LC inh2: inhibitors of Botulinum neurotoxin A light chain protease. multiplex microsphere protease substrate cleavage, flow cytometry. inhibition, % at 10 µM. 360,000 compounds, 0.17% hits. AID 588499; further: plate controls were buffer without enzyme for full effect and enzyme alone for no effect
Autofluor counter: counter-screen for toxin protease inhibitors: compound fluorescence; 360,000 compounds, 3.1% hits; compound autofluorescence counterscreen, microsphere flow cytometry; hits give high values; AID 624483; fluorescence intensity (test concentration not listed); in the data active means fluorescence intensity above about 16000; inconclusive means no clear call, values can overlap the other calls
BoNT-F LC inh: blocks Botulinum neurotoxin F light chain protease; 360,000 compounds, 0.22% hits; inhibition, % at 10 µM; Multiplex microsphere protease cleavage assay, flow cytometry; AID 588497; in the data active means inhibition above about 35%, passing the limit was not always enough; inconclusive means no clear call, values can overlap the other calls; further: plate controls were buffer without enzyme for full effect and enzyme alone for no effect
Numbers without * were called inactive; ! = not confirmed by another sample. Unless noted, no stated cut-off is given here; in the data, active means inhibition above about 30%; inconclusive means no clear call, values can overlap the other calls; inactive means below that.

For Cc1cnc(NC(=O)CSc2nnc3ncccn23)s1 the results were Anthrax LF prot 2.3, SSB-PriA inh -1.4, BoNT-A LC inh2 -1.6, Autofluor counter 5582 and BoNT-F LC inh -8.8.
For COc1ccc(C(=O)OCC(N)=O)cc1[N+](=O)[O-] the results were Anthrax LF prot 1.1, SSB-PriA inh -0.6, BoNT-A LC inh2 0.8, Autofluor counter 9464 and BoNT-F LC inh 4.7.
O=C(Cc1cc(-c2ccc(Cl)cc2)on1)NCc1cccnc1 was read as SSB-PriA inh -3.0.
Screening Cc1ccc2nc(C3CCCN3)[nH]c2c1 (stereo not given) returned SSB-PriA inh 6.0.
`Cc1ccccc1C(=O)N1CCN(C(c2ccccc2)c2ccccc2)CC1` gave Anthrax LF prot -1.1, SSB-PriA inh 4.5, BoNT-A LC inh2 inconclusive, Autofluor counter 3922 and BoNT-F LC inh inconclusive.
Screening CC1CC(=NNc2ccc([N+](=O)[O-])cc2[N+](=O)[O-])CC(C)(C)C1 (stereo not given) returned SSB-PriA inh 37.1.
Screening COc1ccc(OC)c(Nc2nc(-c3sc(C)nc3C)cs2)c1 returned Anthrax LF prot -2.7, SSB-PriA inh 46.8*, BoNT-A LC inh2 0.4, Autofluor counter 3886 and BoNT-F LC inh 11.9.
`O=C(NCc1ccc(F)cc1)c1ccc(N2CCc3ccccc32)c([N+](=O)[O-])c1` gave Anthrax LF prot -2.8, SSB-PriA inh 73.7*, BoNT-A LC inh2 -0.2, Autofluor counter 2034 and BoNT-F LC inh 2.7.
For CC(C)CN(CC(C)C)C(=O)CSc1nc2ccccc2[nH]1 the results were SSB-PriA inh -9.0.
For CCOC(=O)c1cnn(-c2nc(CC)cc(=O)[nH]2)c1C the results were SSB-PriA inh -3.0.
For O=C(NCc1cccnc1)C1CCN(S(=O)(=O)c2cccs2)CC1 the results were Anthrax LF prot -0.2, SSB-PriA inh -9.8, BoNT-A LC inh2 -1.8, Autofluor counter 23889* and BoNT-F LC inh -1.5.
Screening CCCNS(=O)(=O)c1ccc2c(c1)n(C)c(=O)n2C returned Anthrax LF prot -2.8, SSB-PriA inh 6.3, BoNT-A LC inh2 0.8, Autofluor counter 4741 and BoNT-F LC inh 4.3.
For C/C(CC1CC(COCCC(C)C)OC1=O)=N\NC(N)=S (stereo not given) the results were Anthrax LF prot -1.5, BoNT-A LC inh2 0.9, Autofluor counter 20283* and BoNT-F LC inh 1.3.
For Cc1ccc(C(=O)Nc2ccc3c(c2)nc2n3CCSC2)cc1 the results were Anthrax LF prot 5.2, SSB-PriA inh -8.3, BoNT-A LC inh2 1.7, Autofluor counter 23988* and BoNT-F LC inh 3.5.
Screening O=C(Nc1nc2ccc([N+](=O)[O-])cc2s1)c1csc(Nc2ccccc2)n1 returned SSB-PriA inh -4.0.
`CCOC(=O)CSc1nnc(CSc2nc3sc4c(c3c(=O)[nH]2)CCC4)n1-c1ccccc1` gave Anthrax LF prot 1.4, SSB-PriA inh 4.2, BoNT-A LC inh2 0.5, Autofluor counter 21953* and BoNT-F LC inh 1.7.
For O=C(N/N=C/c1ccc(N2CCOCC2)o1)c1cccc(C(F)(F)F)c1 the results were Anthrax LF prot -2.6, BoNT-A LC inh2 -1.0, Autofluor counter 24154* and BoNT-F LC inh -2.9.
`Cc1ccc(SCCNS(=O)(=O)c2ccc(F)cc2)cc1` gave Anthrax LF prot -5.9, SSB-PriA inh -8.0, BoNT-A LC inh2 -0.2, Autofluor counter 8191 and BoNT-F LC inh -7.6.
Screening COc1ccc([C@@]2(C)NN=C3Oc4ccccc4N32)cc1 returned SSB-PriA inh -18.0.
Screening C=C1N(CCCCCC(=O)O)C(=O)OC12CCCCC2 returned Anthrax LF prot 1.8, SSB-PriA inh 7.7, BoNT-A LC inh2 1.2, Autofluor counter 22385* and BoNT-F LC inh 0.7.
Screening CCOC(=O)c1cc(NC(=O)N(CC)CC)c(C)nc1C returned Anthrax LF prot 0.7, SSB-PriA inh -9.0, BoNT-A LC inh2 -1.5, Autofluor counter 24580* and BoNT-F LC inh -3.2.
COc1ccc(C(CCN2CCOCC2)c2c(OC)cc(OC)c3c(-c4ccccc4)cc(=O)oc23)cc1 (stereo not given) was read as Anthrax LF prot 1.3, SSB-PriA inh -2.1, BoNT-A LC inh2 0.0, Autofluor counter 3013 and BoNT-F LC inh -7.6.
For O=C(NCCCn1ccnc1)C(=O)Nc1ccccc1F the results were SSB-PriA inh -7.0.
For O=C(Nc1ccc(-c2ccc3nnc(-c4ccccn4)n3n2)cc1)c1cccnc1Cl the results were SSB-PriA inh 87.0*.
For COCCn1c(SCC(=O)Nc2nnc(C)s2)nnc1-c1ccncc1 the results were Anthrax LF prot -0.7, SSB-PriA inh -7.9, BoNT-A LC inh2 -0.8, Autofluor counter 11254 and BoNT-F LC inh -9.5.
`O=C(Cn1cnc2c(sc3cccc(F)c32)c1=O)Nc1ccccc1C(F)(F)F` gave SSB-PriA inh -8.0.
C=CCOc1ccc(Br)cc1C=NO was read as SSB-PriA inh -7.0.
